# Data published in PubChem BioAssay AID651958 (The Scripps Research Institute Molecular Screening Center, 2012).
# The campaign covered roughly 370,000 compounds. About 2,000 (0.54%) were called active. This is one part of a sample in which actives are shown more often than they occur. Unmarked numbers belong to inactive results. Cut-off read from the data, not from the text of the source: active = inhibition above about 30%; inactive = the rest.
# Tested on: Crimean-Congo hemorrhagic fever virus L polyprotein viral ovarian tumor (vOTU) protease domain
# Assay: CCHFV vOTU protease inhibitors, primary screen, biochemical, Pep-AMC substrate, fluorescence (AID 651958); note: 0% = vehicle wells with enzyme and 100% = no enzyme wells
# Settings: at 11.5 µM, hits give high values
row,Compound,inhibition
1,CCCCC(O)(CCCC)C(=O)NN(C(=O)CCl)c1ccccc1,8.68%
2,CCCCNC(=O)C[C@@H]1C[C@@]2(C(=O)OC)CC(C)(C)CC=C2N(Cc2ccco2)C1=O,4.7%
3,COc1ccc(C2c3[nH]c4ccccc4c3C[C@H]3C(=O)N(CC(C)C)CC(=O)N23)c(OC)c1 (stereo partly specified),-0.95%
4,COC(=O)Cc1ccc(OC2(C)CCN(Cc3ccc4c(c3)OCCO4)C2)cc1 (stereo unspecified),0.88%
5,COc1ccc(CNS(=O)(=O)c2cc3c4c(c2)CCN4C(=O)CC3)cc1,9.3%
6,O=C(c1ccc(F)cc1)N1CCC(C(=O)N2CCN(S(=O)(=O)c3ccccc3Br)CC2)CC1,-5.29%
7,CC(C)(C)NC(=O)CN(C(=O)c1csnn1)c1ccccc1-c1ccccc1,-7.68%
8,CCOC(=O)N1CCC(c2cc(=O)n(-c3ccccc3)[nH]2)CC1,71.1% (active)
9,Cc1nc(N)nc(SCc2ccc([N+](=O)[O-])cc2)c1N,-13.9%
10,O=C(Nc1cccc(S(=O)(=O)N2CCCCC2)c1)c1ccc2c(c1)OCO2,30.3% (active)
11,Cc1ccc(CN2CCCCC(NC(=O)C3CCCCC3)C2=O)cc1 (stereo unspecified),6.33%
12,CCOc1ccc(-c2cn(S(=O)(=O)c3cccc4nsnc34)nc2N)cc1,7.56%
13,Cc1ccc(-n2ncc(C(=O)NC3CC3)c2C2CCN(C(=O)OC(C)(C)C)CC2)c(C)c1,16%
14,Cc1ccc(C23CC4CC(CC(C(=O)NCC(=O)O)(C4)C2)C3)cc1,12.6%
15,Cc1ccc(S(=O)(=O)N2CCN(C(=O)Cn3c(=O)cnc4ccccc43)CC2)c(C)c1,14.9%
16,C=CCn1c(N)cc(=O)nc1SCC(=O)Nc1cccc2ccccc12,-1.46%
17,COc1cc(C(=O)OCC(=O)NC23CC4CC(CC(C4)C2)C3)cc(OC)c1OC,12.9%
18,COP(=O)(OC)C(NC(=O)c1ccc(C)cc1)C(Cl)(Cl)Cl (stereo unspecified),-12.8%
19,O=C(COCc1cc(-c2ccc3c(c2)OCO3)on1)N1CCN(c2cccc(Cl)c2)CC1,7.08%
20,Cc1cccc(CN2CCC(n3nccc3NC(=O)c3ccccc3C)CC2)n1,-2.72%
21,CCOC(=O)N1CCC(C(N)=O)CC1,8.61%

row,Compound,inhibition
1,O=C1Nc2ccccc2-n2nnnc2C1N1CCN(c2cccc(C(F)(F)F)n2)CC1 (stereo unspecified),32.5% (active)
2,CSc1ccccc1NC(=O)c1cc(C2CC2)on1,11.1%
3,N#Cc1cccc(CSc2nnc(CCCO)n2-c2ccccc2)c1,-2.93%
4,NC1=CC(=O)C(=O)c2cccnc21,104% (active)
5,COc1ccc(S(=O)(=O)N(C)C[C@H]2OCc3cnnn3CCCC(=O)N([C@H](C)CO)C[C@H]2C)cc1,-4.66%
6,COc1cc(CN2CCCC(C(=O)c3ccc(SC)cc3)C2)cc(Cl)c1O (stereo unspecified),2.91%
7,Cc1ccc(CSc2nc(-c3ccccc3)c(C#N)c(=O)[nH]2)cc1,39.9% (active)
8,CC(C)(C)n1nnnc1C(c1ccccc1F)N1CCN(C(=O)c2ccco2)CC1 (stereo unspecified),9.18%
9,CCn1c(O)c(N=NC2=NC(=O)CS2)c2cc(C)ccc21,10.8%
10,COCCCNS(=O)(=O)c1cccc(S(=O)(=O)c2cccc(S(=O)(=O)NCCCOC)c2)c1,-10.2%
11,O=C1NC[C@@H](CCCCN2CCN(CCc3ccc(O)cc3)C(=O)C2=O)N(CC2CCCCC2)C1=O,-7.64%
12,CC1=NN(c2ccc(Cl)c(C(=O)O)c2)C(=O)/C1=C/c1ccc(-c2ccccc2[N+](=O)[O-])o1,32.7% (active)
13,CC(C)c1ccc(OCC(=O)N2CCCN(C)CC2)cc1,7.24%
14,Cc1ccc(S(=O)(=O)N2CCC(=O)N([C@H](COCc3ccccc3)Cc3ccccc3)CC2)cc1,4.4%
15,COC(=O)C[C@H]1C[C@@H]2c3cc(NC(=O)Nc4ccccc4)ccc3O[C@@H]2[C@@H](CO)O1,-2.2%
16,CCOc1ccc(CNC(=O)C2CC(=O)N(C3CCCC3)C2)cc1OC (stereo unspecified),4.25%
17,Cn1cccc1C(=O)NC(=O)COC(=O)Cc1coc2ccc3ccccc3c12,5.02%
18,Cc1ccc(S(=O)(=O)N2CCC(=O)N([C@H](COCc3ccccc3)C(C)C)CC2)cc1,3.62%
19,Cc1cc(C(=O)N/N=C/c2ccc(O)c([N+](=O)[O-])c2)c(C)n1-c1ccc(F)cc1,45.6% (active)
20,COc1ccc(CN(Cc2ccco2)S(=O)(=O)c2ccc(S(=O)(=O)N3CCCC3)cc2)cc1,-4.58%
21,CN(CC(=O)Nc1ccccc1F)CC(=O)Nc1ccccc1Br,-17.7%

row,Compound,inhibition
1,COC(=O)[C@]1(Cc2ccccc2)N[C@H](CN(C)S(=O)(=O)c2ccc(OC(F)(F)F)cc2)[C@@H]2C(=O)N(Cc3ccccc3)C(=O)[C@@H]21,3.43%
2,O=C(NC1CCCCC1)N1CCc2[nH]c3ccccc3c2C1,58.5% (active)
3,CCOC(=O)N1CCN(Cc2nc3cc(NC(=O)CC)ccc3n2CC)CC1,10.5%
4,Oc1ccc(N=Cc2sc3ccccc3c2Cl)cc1,97.4% (active)
5,COc1ccc(C(C)=O)cc1CSc1nc2nc(C)cc(C)n2n1,-9.62%
6,CC(=O)Nc1ccc(NC(=O)CSc2nnnn2C2CCCCC2)cc1,-5.32%
7,Cc1cc(F)ccc1S(=O)(=O)Nc1ncnc2scc(-c3ccc(F)cc3)c12,-9.09%
8,O=C(COc1coc(CN2CCN(c3ccccc3)CC2)cc1=O)N1CCc2ccccc21,-8.86%
9,C#CCO[C@@H]1C[C@H](n2cnc3c(=O)[nH]c(NC(=O)C(C)C)nc32)O[C@@H]1CO,-9.39%
10,Cc1cccc(C)c1NC(=O)CNC(=O)c1c(C)nn(-c2ccccc2)c1C,33% (active)
11,O=c1ccn([C@@H]2O[C@H](CNS(=O)(=O)c3cc4ccccc4s3)[C@@H](O)[C@H]2O)c(=O)[nH]1,-7.44%
12,CCNC(=S)N1CCN(c2ncccn2)CC1,43.8% (active)
13,CN1CCN(C(=O)C2=C[C@H](c3ccc4c(c3)OCO4)C[C@H](OCc3ccc(CO)cc3)O2)CC1,-2.44%
14,Cc1ccnc(NS(=O)(=O)c2ccc(NC(=O)c3oc4ccc(F)cc4c3C)cc2)n1,-2.26%
15,O=C(N[C@@H]1C/C=C\C[C@@H](CC(=O)N(CCO)Cc2ccccc2)C(=O)N[C@H](Cc2ccccc2)COC1=O)OCC1c2ccccc2-c2ccccc21,0.7%
16,CC(=O)N1CCN(c2ccc(NCc3ccc(C(C)C)cc3)cc2)CC1,34.2% (active)
17,O=C(/C=C/c1cccs1)c1cc(Cl)ccc1OC(=O)N1CCOCC1,10.7%
18,CC(C)(C)c1ccc(S(=O)(=O)NCC2CCN(C(=O)C(=O)c3cc4ccccc4o3)CC2)cc1,41.9% (active)
19,CSc1ccccc1NC(=O)CN(C)CC(=O)Nc1cccc(Br)c1,0.92%
20,CCCCCCCNc1nc(Cl)nc(NCCO)n1,12.8%
21,CN(CC(=O)NCC(c1ccccc1)N1CCCC1)S(=O)(=O)c1ccc(Cl)cc1 (stereo unspecified),-5.38%

row,Compound,inhibition
1,N#Cc1c(N)nc2c(c1N)CC(C(F)(F)F)O2 (stereo unspecified),-10.2%
2,CC1(C)S[C@@H]2[C@H](NC(=O)COc3ccccc3)C(=O)N2C1C(=O)OCc1ccccc1 (stereo partly specified),3.3%
3,O=C(NCc1ccccn1)C1CCN(S(=O)(=O)c2ccc(Br)cc2)CC1,-7.95%
4,Cc1ccc(S(=O)(=O)NC(C(=O)N2CCOCCOCCOCCOCC2)c2ccccc2)cc1 (stereo unspecified),-5.21%
5,COc1ccc2c(c1)c(=Cc1ccc(N(C)C)cc1)c1cc(-c3ccccc3)[n+](C)n12,55.6% (active)
6,Nc1ccc(N=Nc2ccccc2Cl)c(N)n1,30% (active)
7,O=C(OC(C(=O)NC1CCCC1)c1ccc(F)cc1)c1ccno1 (stereo unspecified),-21.1%
8,O=C(Cn1cc(C(F)(F)F)ccc1=O)Nc1ccc2c(c1)OCCO2,8.6%
9,CCOc1ccc(C2C(C#N)=C(N)N(N(C)C)C3=C2C(=O)CCC3)cc1 (stereo unspecified),16.2%
10,Cc1ccc(Sc2cc(N3CCOCC3)nc(-c3ccccc3)n2)cc1,13.3%
11,O=C(NCc1ccc(F)cc1)c1cc(C2CCCCN2C(=O)c2ccccn2)on1 (stereo unspecified),11.8%
12,COc1cccc(NC(=O)C(=O)c2cn(CC(=O)N3CCOCC3)c3ccccc23)c1,40.2% (active)
13,CN(CC1CCCO1)S(=O)(=O)c1ccc(C(=O)Nc2ccc(F)cc2)cc1 (stereo unspecified),5.87%
14,Cc1cccc(OP(=O)(Oc2cccc(C)c2)OC(c2ccccc2)C(F)(F)F)c1 (stereo unspecified),2.83%
15,Oc1c(Cl)cc(Cl)c(Cl)c1Cc1c(O)c(Cl)cc(Cl)c1Cl,39% (active)
16,CCC1=NN(C(=O)Cc2ccc([N+](=O)[O-])cc2)C(O)(c2ccc(Br)cc2)C1 (stereo unspecified),-9.95%
17,CC(C)N1CCC(NC(=O)Nc2ccccc2)CC1,-6.34%
18,Cn1c(=NC(=O)c2ccco2)sc2cccc(F)c21,5.27%
